From PubChem BioAssay (NCATS)
Values joined by “and” are separate entries in the source; they are usually repeats but may differ in a detail not shown here. Equal entries are not always repeated. Records with an inconclusive call do not appear. Active and inactive are the calls of the source. Calls follow the shape of the full dose curve.

molecular target: Vitamin D3 receptor (Homo sapiens) (UniProt P11473); assay: qHTS assay for small molecule agonists of vitamin D receptor signaling (AID 588543); details: HEK293T VDR-UAS-bla, beta-lactamase ratio, 16 h; series mostly up to 76.8 µM;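 also: 0% = DMSO basal and 100% = reference agonist control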
Procedure, shortened: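 Reporter cells (HEK293T, VDR-UAS-bla) were seeded in medium with 2% charcoal-stripped serum and incubated 5 h, then compounds in concentration series were added for 16 h at 37 °C. Stimulation was scaled between DMSO basal and 50 nM 1α,25-dihydroxyvitamin D3.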

Sequence of Vitamin D3 receptor (Homo sapiens) (P11473 whole entry, looked up): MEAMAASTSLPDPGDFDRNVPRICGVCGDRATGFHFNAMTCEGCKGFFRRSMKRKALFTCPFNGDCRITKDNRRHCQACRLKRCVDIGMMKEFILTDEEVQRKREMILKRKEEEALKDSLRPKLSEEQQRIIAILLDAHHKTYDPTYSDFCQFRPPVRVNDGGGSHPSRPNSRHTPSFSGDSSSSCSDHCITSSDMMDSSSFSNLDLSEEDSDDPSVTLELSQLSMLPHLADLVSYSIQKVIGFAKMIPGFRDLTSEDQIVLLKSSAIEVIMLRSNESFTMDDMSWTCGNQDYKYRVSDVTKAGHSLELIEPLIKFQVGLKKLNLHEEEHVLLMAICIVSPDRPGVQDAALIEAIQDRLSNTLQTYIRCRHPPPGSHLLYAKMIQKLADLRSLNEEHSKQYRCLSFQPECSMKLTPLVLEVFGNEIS

SMILES	outcome
Cc1ccc(OP(=O)(Oc2ccc(C)cc2)Oc2ccc(C)cc2)cc1	inactive
Nc1ccc(Cc2ccc(N)c(Cl)c2)cc1Cl	inactive
O=[N+]([O-])c1c(Cl)c(Cl)c(Cl)c(Cl)c1Cl	inactive
CN1CSC(=S)N(C)C1	inactive
ClCC(Cl)Cl	inactive
C=CC(=O)OCCO	inactive
CC(C)Br	inactive
CC(C)[N+](=O)[O-]	inactive
CCCC[N+](=O)[O-]	inactive
Cc1cc(-c2cc(C)c(N)c(C)c2)cc(C)c1N	inactive
Nc1cc(Cl)ccc1O	inactive
CCN(N=O)C(N)=O	inactive
CCCCC(CC)COC(=O)c1ccc(C(=O)OCC(CC)CCCC)c(C(=O)OCC(CC)CCCC)c1 (configuration not stated)	inactive
Nc1c(Br)cc([N+](=O)[O-])cc1[N+](=O)[O-]	inactive
O=[N+]([O-])c1ccccc1CCl	inactive
Cc1cc(C)cc(OP(=O)(Oc2cc(C)cc(C)c2)Oc2cc(C)cc(C)c2)c1	inactive
COP(=S)(OC)SCn1nnc2ccccc2c1=O	inactive
O=C(O)c1cccc(Cl)c1	inactive
Cc1cc(N=Nc2ccccc2C)ccc1N	inactive
OCCCCO	inactive
O=[N+]([O-])c1cc(Cl)c(Cl)c(Cl)c1	inactive
CC(C)(COCC1CO1)COCC1CO1 (configuration not stated)	inactive
CC(C)(C)OOC(=O)c1ccccc1	inactive
c1ccc(N=NNc2ccccc2)cc1	inactive
C(CCOCC1CO1)COCC1CO1 (configuration not stated)	inactive
CN(C)c1ccc(N)cc1	inactive

test system: not listed separately; assay: qHTS assay for small molecule agonists of retinoid X receptor alpha signaling (AID 588544); details: HEK293T RXRa-UAS-bla, beta-lactamase reporter, 18 h; 530 nm emission

SMILES	max response
O=C(O)C(Br)Br	-1.1%
Cc1ccc(OP(=O)(Oc2ccc(C)cc2)Oc2ccc(C)cc2)cc1	-17.7%
Oc1c(Cl)c(Cl)cc(Cl)c1Cl	19.2%
CN(C)c1ccc(N(C)C)cc1	-11.6%
O=[N+]([O-])c1c(Cl)c(Cl)c(Cl)c(Cl)c1Cl	-0.246% and 22.3%
ClCC(Cl)Cl	-11.1%
C=CC(=O)OCCO	-8.13%
CC(C)Br	-8.42%
O=[N+]([O-])c1ccc(O)c([N+](=O)[O-])c1	-6.65%
CC(C)[N+](=O)[O-]	5.89%
CCCC[N+](=O)[O-]	-5.28%
Cc1cc(-c2cc(C)c(N)c(C)c2)cc(C)c1N	-7.36%
CCN(N=O)C(N)=O	-12%
N#CC(Cl)(Cl)Cl	-10.8%
CCCCC(CC)COC(=O)c1ccc(C(=O)OCC(CC)CCCC)c(C(=O)OCC(CC)CCCC)c1 (configuration not stated)	-8.52%
O=C(O)C(Br)CBr (configuration not stated)	10.3%
Nc1c(Br)cc([N+](=O)[O-])cc1[N+](=O)[O-]	-9.23%

SMILES	max response
O=[N+]([O-])c1ccccc1CCl	-8.73%
Cc1cc(C)cc(OP(=O)(Oc2cc(C)cc(C)c2)Oc2cc(C)cc(C)c2)c1	-11.1%
N#CC(Br)Br	0.349%
O=C(O)C(Cl)Br (configuration not stated)	-0.567%
Nc1ccc([N+](=O)[O-])cc1N	-12.1%
O=C(O)c1cccc(Cl)c1	-9.83%
OCCCCO	1.71%
O=[N+]([O-])c1cc(Cl)c(Cl)c(Cl)c1	9.3%
Cc1ccc2c(c1N)C(=O)c1ccccc1C2=O	-11.3% and 17.2%
COc1ccccc1N	-8.71%
CC(C)(C)OOC(=O)c1ccccc1	3.54% and -7.62%
c1ccc(N=NNc2ccccc2)cc1	7.75%
COC(C)(C)C	9.16%
C(CCOCC1CO1)COCC1CO1 (configuration not stated)	-1.76%
CN(C)c1ccc(N)cc1	-18.3%
O=[N+]([O-])/C=C/c1ccccc1	-4.59%

molecular target: Retinoic acid receptor RXR-alpha (Homo sapiens) (UniProt P19793); assay: as above; details: HEK293T RXRa-UAS-bla, beta-lactamase reporter, 18 h; series mostly up to 76.7 µM
Sequence (P19793 whole entry, looked up): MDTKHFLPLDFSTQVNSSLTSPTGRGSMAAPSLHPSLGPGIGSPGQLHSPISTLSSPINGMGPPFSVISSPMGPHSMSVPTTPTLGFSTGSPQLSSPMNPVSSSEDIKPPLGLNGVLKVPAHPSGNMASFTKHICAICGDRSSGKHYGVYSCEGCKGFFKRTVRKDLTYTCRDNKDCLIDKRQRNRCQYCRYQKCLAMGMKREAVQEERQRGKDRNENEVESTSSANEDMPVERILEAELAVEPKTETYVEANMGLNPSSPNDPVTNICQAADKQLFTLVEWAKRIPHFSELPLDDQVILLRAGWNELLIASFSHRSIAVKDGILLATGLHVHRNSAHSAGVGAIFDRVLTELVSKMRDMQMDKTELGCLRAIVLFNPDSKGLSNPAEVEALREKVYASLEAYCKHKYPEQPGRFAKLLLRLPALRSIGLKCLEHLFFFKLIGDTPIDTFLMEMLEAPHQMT

SMILES	outcome
O=C(O)C(Br)Br	inactive
Cc1ccc(OP(=O)(Oc2ccc(C)cc2)Oc2ccc(C)cc2)cc1	inactive
Oc1c(Cl)c(Cl)cc(Cl)c1Cl	inactive
CN(C)c1ccc(N(C)C)cc1	inactive
O=[N+]([O-])c1c(Cl)c(Cl)c(Cl)c(Cl)c1Cl	inactive
ClCC(Cl)Cl	inactive
C=CC(=O)OCCO	inactive
CC(C)Br	inactive
O=[N+]([O-])c1ccc(O)c([N+](=O)[O-])c1	inactive
CC(C)[N+](=O)[O-]	inactive
CCCC[N+](=O)[O-]	inactive
Cc1cc(-c2cc(C)c(N)c(C)c2)cc(C)c1N	inactive
CCN(N=O)C(N)=O	inactive
N#CC(Cl)(Cl)Cl	inactive
CCCCC(CC)COC(=O)c1ccc(C(=O)OCC(CC)CCCC)c(C(=O)OCC(CC)CCCC)c1 (configuration not stated)	inactive
O=C(O)C(Br)CBr (configuration not stated)	inactive
Nc1c(Br)cc([N+](=O)[O-])cc1[N+](=O)[O-]	inactive

SMILES	outcome
O=[N+]([O-])c1ccccc1CCl	inactive
Cc1cc(C)cc(OP(=O)(Oc2cc(C)cc(C)c2)Oc2cc(C)cc(C)c2)c1	inactive
N#CC(Br)Br	inactive
O=C(O)C(Cl)Br (configuration not stated)	inactive
Nc1ccc([N+](=O)[O-])cc1N	inactive
O=C(O)c1cccc(Cl)c1	inactive
OCCCCO	inactive
O=[N+]([O-])c1cc(Cl)c(Cl)c(Cl)c1	inactive
Cc1ccc2c(c1N)C(=O)c1ccccc1C2=O	inactive
COc1ccccc1N	inactive
CC(C)(C)OOC(=O)c1ccccc1	inactive
c1ccc(N=NNc2ccccc2)cc1	inactive
COC(C)(C)C	inactive
C(CCOCC1CO1)COCC1CO1 (configuration not stated)	inactive
CN(C)c1ccc(N)cc1	inactive
O=[N+]([O-])/C=C/c1ccccc1	inactive
